Screening results as filed in PubChem BioAssay.
A selection: hits, their analogues and other compounds. The true share with any hit is near 2.2%.
GLP1R cytotox: cytotoxicity in counter-screen for GLP-1R inverse agonists; HEK293 cAMP-luciferase reporter cells, luminescence, 24 h; Potency, µM (series often up to 38.3 µM), for inactives: at the highest dose activity change, negative = inhibition, usual class: inhibitors; 410,000 tested, 0.13% active;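 further: loss of luciferase light is scored as toxicity; potency means the concentration at half of the fitted maximal effect; on the % scale 0 is the no-effect control and ±100 the full control effect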
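Luminescence readout: signal drop marks cytotoxicity. Plated cells grew 12 h at 37 °C, 5% CO2, received 23 nL compound for 24 h, then got luciferase reagent, read after 12 min at RT.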
Mm-Cpn inhibitor: M. maripaludis TRiC chaperonin inhibition. purified Mm-Cpn ATPase, ADP Transcreener TR-FRET. Potency, µM (doses to about 76.9 µM), for inactives: at the highest dose activity, negative = inhibition, actives largely listed as inhibitors. 330,000 tested, 0.031% active. AID 504842; further: potency means the concentration at half of the fitted maximal effect; on the % scale 0 is the no-effect control and ±100 the full control effect; nearly all actives have a fitted effect of over 80% in size
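Compound-treated chaperonin, 25 nM final, turns over 10 uM ATP at 37°C for 30 min following a 10 min preincubation; ADP generated competes with ADP-d2 for Eu-cryptate antibody, lowering FRET.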
CCT chaperon mod: modulators of cytosolic chaperonin (CCT/TRiC) activity; purified chaperonin ATPase assay, HTRF ADP detection, 30 min; activity change, % (test concentration not listed), hits read low; 360,000 tested, 0.3% active; AID 651819; in the data active means activity change below about -30%; further: on the % scale 0 is the no-effect control and ±100 the full control effect
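Enzyme 40 or 20 nM (batch-dependent) in Tris pH 7.4/KCl/MgCl2/DTT; cpd 76 uM single point; ATP 10 uM; 30 min 37 °C; Transcreener ADP HTRF detection, 30 min RT; ratio 665/615.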
uPA surface inh: blocks generation of uPA at the cell surface; 330,000 tested, 0.31% active; cell surface uPA generation assay, qHTS; Potency, µM (top dose mostly 38.3 µM), for the others: at the top dose activity change, negative = inhibition, usual class: inhibitors; active means well fitted inhibition curve with a large enough effect; inconclusive means small, poorly fitted or top-dose-only effect; inactive means no such curve, though single readings can be large or run the other way; tested in mouse RAW 264.7 cells; further: potency means the concentration at half of the fitted maximal effect; on the % scale 0 is the no-effect control and ±100 the full control effect; nearly all actives have a fitted effect of over 55% in size
GLP-1R inv ag: acts as inverse agonist at human GLP-1 receptor | 410,000 tested, 1.6% active | HEK293 GLP-1R CRE-luciferase, luminescence, 24 h; GLP-1R form is constitutively active | P43220 | Potency, µM (titrated, usually from 38.3 µM), inactives show top-dose activity change, negative = inhibition, hits mostly inhibitors; further: potency means the concentration at half of the fitted maximal effect; on the % scale 0 is the no-effect control and ±100 the full control effect; nearly all actives have a fitted effect of over 55% in size
Target sequence (P43220 whole entry, looked up): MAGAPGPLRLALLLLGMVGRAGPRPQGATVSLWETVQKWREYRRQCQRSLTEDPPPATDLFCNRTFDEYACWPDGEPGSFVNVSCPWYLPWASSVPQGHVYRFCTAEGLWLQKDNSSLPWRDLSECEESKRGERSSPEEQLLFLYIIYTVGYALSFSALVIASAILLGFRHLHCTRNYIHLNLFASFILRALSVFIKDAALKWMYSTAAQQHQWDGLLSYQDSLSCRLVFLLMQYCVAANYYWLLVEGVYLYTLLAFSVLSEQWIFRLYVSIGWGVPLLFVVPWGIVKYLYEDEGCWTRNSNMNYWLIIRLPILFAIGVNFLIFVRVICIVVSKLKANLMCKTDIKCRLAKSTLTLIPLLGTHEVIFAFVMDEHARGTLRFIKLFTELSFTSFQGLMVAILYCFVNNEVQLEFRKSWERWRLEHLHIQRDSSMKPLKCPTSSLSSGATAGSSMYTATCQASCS
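Readout was luciferase luminescence, measured 12 min after detection reagent at room temperature. Beforehand, GLP-1R reporter HEK293 cells had sat 12 h, then received compounds for 24 hr at 37 deg C.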
GLP1R ag: activates the human GLP-1 receptor. Potency, µM (titrated, usually from 45.6 µM), inactives show at the highest dose activation, usual class: activators. 380,000 tested, 0.007% active. AID 624172. HEK293 GLP-1R CRE-luciferase, luminescence, 4-6 h; cells express a hypersensitive GLP-1R form; further: potency means the concentration at half of the fitted maximal effect; % of control where 0% means no effect
Starred values were filed as active, the others as inactive; ? = inconclusive; · = no result shown; ! = repeats disagree. Unless noted, the call rests on the fitted dose curve; in most records, active means well fitted curve in the direction sought with a large enough effect; inconclusive means small, poorly fitted or top-dose-only effect, or another doubt; inactive means no such curve, though single readings can be large; an effect the other way counts as inactive or inconclusive.

SMILES | GLP1R cytotox | Mm-Cpn inhibitor | CCT chaperon mod | uPA surface inh | GLP-1R inv ag | GLP1R ag
COc1ccc(OC)c2sc(N3CCN(C(=O)c4ccc5c(c4)CCCC5)CC3)nc12 | -6.4% | · | · | · | ? | ·
Cc1ccc(S(=O)(=O)c2nc(-c3ccccc3)oc2N2CCCCCC2)cc1 | 0.0% | · | · | · | 6.31µM* | ·
COc1ccc(N2C(=O)C(CC(=O)Nc3ccccc3)N(CCC3=CCCCC3)C2=O)cc1 (stereo not drawn) | -16.4% | · | · | · | -4.7% | ·
CCC(=O)Nc1ccc(-c2ccc(N3CCC(C)CC3)nn2)cc1 | 5.2% | -0.4% | -3.7 | ? | 7.94µM* | -0.1%
Cc1ccc(/C=N/N2CCN(C3c4ccccc4-c4ccccc43)CC2)s1 | 11.3% | 0.1% | -55.9* | 3.8% | 12.7% | -9.8%
COc1ccc(C(=O)Nc2ccc3c(c2)N(C2CCCC2)C(=O)c2ccccc2S3)cc1OC | 0.0% | · | · | · | ? | ·
CCC(C)n1c(=O)c2sccc2n2c(CCCC(=O)Nc3ccc(F)cc3)nnc12 (stereo not drawn) | -3.9% | · | · | · | 1.2% | ·
COc1ccc(-n2nc([N+](=O)[O-])c(=NCCc3ccccc3)n2O)cc1 | 2.1% | -1.1% | -1.3 | 10µM* | ? | 17.1%
O=C(Nc1ccc(CN2CCCCC2)cc1)Nc1ccccc1Cl | -1.1% | 1.9% | -1.9 | -12.1% | ? | 15.4%
Cc1ccc(-n2ncc3c(N4CCCCC4)ncnc32)cc1 | 0.9% | · | · | · | -81.2% | ·
COCCN1CCC(CNCc2cn(-c3cc(C)ccc3C)nc2-c2ccccc2)C1 (stereo not drawn) | ? | 1.4% | 0.2 | ? | 2.82µM* | -0.7%
Cc1nc(N2CCCCC2C)c2c(C)c(C(=O)Nc3cccc(C(F)(F)F)c3)sc2n1 (stereo not drawn) | ? | -0.4% | 2.7 | 5.7% | 10µM* | 4.0%
Cc1ccccc1N(C(=O)Cn1nnc(-c2cccs2)n1)C(C(=O)NCCC(C)C)c1ccco1 (stereo not drawn) | 6.1% | -2.1% | -6.0 | -4.6% | 5.62µM* | -6.4%
CCCCn1nnc(NC(=O)COc2cc(C)ccc2C(C)C)n1 | -11.9% | 1.1% | 0.9 | 10.7% | 7.94µM* | 5.9%
Nc1nc(NC2CC2)c2ncn([C@H]3C=C[C@@H](CO)C3)c2n1 | · | · | · | · | · | -1.2%
O=C(Nc1nc(-c2ccccn2)cs1)c1ccc2c(c1)OCCO2 | -14.4% | -3.9% | 0.9 | 2.51µM* | ? | -2.9%
CSc1nc(Sc2ccccc2Cl)c2ccccc2n1 | 24.3% | -25.1% | -76.7* | -10.4% | -7.3% | -2.8%
C=CCc1cc(Cl)ccc1OCCOCCN(C)C | 0.8% | 3.4% | -4.6 | -0.6% | 7.08µM* | -2.1%
CCOC(=O)c1scc(-c2ccccc2)c1S(=O)(=O)Nc1ccc(N(C)C)cc1 | 2.5% | · | · | · | ? | ·
COc1cc(C(C)=O)ccc1OCC(=O)Nc1ccc(Cl)c(S(=O)(=O)N2CCOCC2)c1 | 0.8% | -9.3% | -98.1* | -0.2% | 30.9% | 1.1%
CCN1C(=O)[C@H]2[C@@H](c3ccc(-c4ccc(F)cc4)c(OC)c3)N[C@@](CC(C)C)(C(=O)OC)[C@H]2C1=O | · | -6.0% | · | · | · | ·
COc1ccnc(CSC(N)=Nc2cccc(C(F)(F)F)c2)c1 | 14.4% | -0.3% | -1.4 | 4.5% | 11.2µM* | 12.2%
Cc1ccc(NC(=O)C(=O)c2cc(C)n(-c3ccc(F)cc3)c2C)cc1C | 2.3% | · | · | · | ? | ·
CCn1c(SCC(=O)Nc2cc(C)on2)nc2sc3c(c2c1=O)CCCC3 | -29.8% | -10.3% | 4.5 | -4.9% | 53.7% | 9.9%
Cc1cc(N/N=C/c2ccccc2[N+](=O)[O-])nc(-n2nc(C)cc2C)n1 | 4.47µM* | -0.7% | -0.1 | -2.2% | 2.51µM* | 4.0%
SMILES | GLP1R cytotox | Mm-Cpn inhibitor | CCT chaperon mod | uPA surface inh | GLP-1R inv ag | GLP1R ag
COc1cc2cc(CNc3ccccc3)c(=O)n(CC(=O)Nc3cc(C)cc(C)c3)c2cc1OC | 4.6% | · | · | · | 0.8% | -0.1%
Cc1cccc(C)c1OCc1cc(C(=O)NCC2CCCCC2)no1 | 12.8% | -1.5% | 0.2 | 0.7% | 5.6% | 3.5%
CC(/C=N/NC(=O)c1ccncc1)=C\c1ccccc1 | -11.8% | 0.9% | 1.6 | -17.6% | 5.0% | 2.4%
O=[N+]([O-])c1cc(-c2csc(NCCc3nc4cc(Cl)c(Cl)cc4n3CCCO)n2)ccc1Cl | ? | · | -3.2 | -4.2% | 14.1µM* | -0.2%
CN1C(=O)/C(=C/c2ccccc2OCc2cccc(F)c2)N(C)C1=S | -4.5% | 3.1% | -0.7 | 1.9% | 5.62µM* | 12.4%
O=C(Cc1cccs1)Nc1ccc(-c2nc3ccccc3[nH]2)cc1 | -23.1% | -1.8% | 2.3 | -6.7% | 4.47µM* | -1.1%
CC(=O)Nc1ccc(CNc2nc(NC(C)C)nc3cc(-c4ccccc4)sc23)cc1 | ? | · | -1.8 | · | 11.2µM* | -13.3%
COc1ccccc1NC(=O)CN1C(=O)CC(c2ccc(C)c(C)c2)=Nc2ccccc21 | -11.2% | · | · | · | 10µM* | ·
COC(C/C=C/C(=O)[C@H](C)OCc1ccccc1)OC | -10.2% | · | -1.9 | 11.2µM* | -29.2% | -13.4%
COc1ccc(NC(=S)NC(NC(=O)c2cccc(C)c2)C(Cl)(Cl)Cl)c([N+](=O)[O-])c1 (stereo not drawn) | ? | 2.3% | 0.2 | 1.5% | 8.91µM* | -7.7%
CS(=O)(=O)Nc1ccc(-c2nc3ccccc3s2)cc1 | 0.7% | · | · | · | ? | ·
C=C(C(=O)c1ccccc1)C(NC(C)(C)C)c1ccccc1 (stereo not drawn) | 5.01µM* | · | -2.2 | -8.9% | 5.01µM* | -23.3%
S=C(Nc1ccc(Oc2ccccc2)cc1)NC1CCCCC1 | -19.8% | 1.2% | -0.2 | 0.2% | ? | 2.0%
COc1cc(C2c3c(-c4ccccc4O)n[nH]c3C(=O)N2Cc2ccco2)ccc1OCC(C)C (stereo not drawn) | -20.8% | · | · | · | ? | ·
Cc1csc(NC(=O)c2c(-c3c(F)cccc3Cl)noc2C)n1 | -2.3% | -8.0% | -0.5 | 10.6% | ? | -8.2%
